AGP1 TOR yeast – yeast TOR pathway AGP1-GFP modulation; 320,000 compounds, 0.02% hits; S. cerevisiae AGP1-GFP multiplex flow cytometry, 3 h; GFP as percent of DMSO wells; GFP response vs DMSO, % at 10 µM;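 active means GFP response relative to DMSO above a set limit, near screen average plus 3 SD, cut at about 150% in these data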;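 further: median GFP channel fluorescence of the gated AGP1 strain per well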
MEP2 TOR yeast – alters MEP2-GFP fluorescence in TOR pathway yeast screen; 330,000 compounds, 0.51% hits; GFP response vs DMSO, % at 10 µM; AID 2016; S. cerevisiae MEP2-GFP strain, flow cytometry GFP, 3 h; 100% = DMSO control level;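 active means GFP response versus DMSO above a set limit, roughly screen mean plus 3 SD, cut at about 180% in these data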;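 further: median GFP fluorescence of the barcode-gated MEP2-GFP cells per well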
RPL19A-GFP yeast – alters RPL19A-GFP fluorescence in TOR pathway yeast screen; S. cerevisiae RPL19A-GFP strain, flow cytometry, 3 h; hits give low values; percent response vs DMSO, % at 10 µM; 330,000 compounds, 0.3% hits;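 active means percent response vs DMSO below 50%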;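 further: median channel GFP fluorescence of the barcoded RPL19A-GFP strain; lower means less RPL19A-GFP as with rapamycin TOR inhibition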
CIT2 TOR yeast – alters CIT2-GFP fluorescence in TOR pathway yeast screen | 320,000 compounds, 0.065% hits | GFP response vs DMSO, % at 10 µM | S. cerevisiae CIT2-GFP strain, flow cytometry, 3 h; 100 means same as DMSO wells;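 active means GFP response relative to DMSO above a set limit, near the screen mean plus 3 SD, cut at about 150% in these data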;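 further: ratio of well median GFP fluorescence to mean of DMSO wells on the plate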
VLA-4 inh – inhibition in a human VLA-4 binding assay. P13612. VLA-4 expressing cells, ligand binding flow cytometry. inhibition, % (about 7 µM as worked out from the volumes in the protocol). 330,000 compounds, 0.2% hits; in the data active means inhibition above about 50%
LAP4-GFP MLPCN – modulators of TOR pathway LAP4-GFP in S. cerevisiae; GFP response vs DMSO, % at 10 µM; 320,000 compounds, 0.34% hits; S. cerevisiae LAP4-GFP multiplex, flow cytometry GFP, 3 h; median GFP as percent of DMSO wells; AID 2023;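 active means GFP response vs DMSO above a set limit, about the screen mean plus 3 SD, cut at about 150% in these data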
LAP4-GFP pick2 – second confirmation of modulators of TOR reporter LAP4-GFP in yeast | 590 compounds, 20% hits | shares compounds with LAP4-GFP MLPCN | GFP response vs DMSO, % at 10 µM | S. cerevisiae LAP4-GFP strain, flow cytometry GFP, 3 h;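 active means GFP signal as percent of the solvent control above about 150%, meaning raised reporter expression, limit read from the data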
MEP2 cherry2 – reconfirmed MEP2-GFP TOR pathway modulator in yeast; shares compounds with LAP4-GFP MLPCN; S. cerevisiae MEP2-GFP strain, flow cytometry GFP, 3 h; GFP response vs DMSO, % at 10 µM; 590 compounds, 10% hits; AID 2622;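 active means GFP signal above 150% of the solvent control wells, that is a rise of more than half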;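 further: median channel GFP fluorescence of all gated yeast cells per well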
RPL19A GFP CP2 – reconfirmed modulator of RPL19A-GFP TOR reporter in yeast. shares compounds with LAP4-GFP MLPCN. S. cerevisiae RPL19A-GFP strain, flow cytometry GFP, 3 h; hits give low values; 100% means same as DMSO wells. GFP response vs DMSO, % at 10 µM. 590 compounds, 3% hits;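 active means under 65% GFP response relative to DMSO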;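 further: median GFP channel fluorescence per well over the all cells gate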
CIT2-GFP pick2 – yeast CIT2-GFP TOR reporter modulation, second cherry pick | shares compounds with LAP4-GFP MLPCN | GFP response vs DMSO, % at 10 µM | 590 compounds, 8% hits | AID 2624 | S. cerevisiae CIT2-GFP strain, flow cytometry GFP, 3 h; DMSO control wells read 100%;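 active means GFP response vs DMSO above about 150%, limit read from the data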;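 further: median green fluorescence per well over all gated yeast cells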
AGP1 GFP CP2 – reconfirmed modulator of AGP1-GFP TOR reporter in yeast; 590 tested, under 10 active; percent response vs DMSO, % at 10 µM; S. cerevisiae AGP1-GFP strain, flow cytometry GFP, 3 h; shares compounds with LAP4-GFP MLPCN;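 active means over 150 percent of DMSO response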;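 further: median GFP channel fluorescence over all cells without mother daughter split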
Yeast autofluor – yeast s288c autofluorescence artifact, counter-screen | S. cerevisiae s288c, 520 nm autofluorescence, flow cytometry, 3 h; hits give high values; zero means same as solvent-only cells | fluorescence change (kMESF span) at 33 µM | shares compounds with LAP4-GFP MLPCN | AID 2757 | 610 tested, under 10 active;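 active means fluorescence span over the dose series, or activity score, above about 33, limit read from the data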
s288c autofl DR – yeast s288c autofluorescence artifact in dose response; shares compounds with LAP4-GFP MLPCN; S. cerevisiae s288c parental, compound autofluorescence, flow cytometry, 3 h; fluorescence change (span) at 33 µM; 110 tested, under 10 active; AID 488829;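 active means fluorescence change span, or the activity score built from it, above 25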
TORC1 bypass – compounds blocking wildtype yeast growth but not TORC1 bypass cells | shares compounds with LAP4-GFP MLPCN | S. cerevisiae BY4741 spot growth rating, 48-72 h; hits give low values | growth rating (0-3) at 30 µM | 120 tested, under 10 active;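 active means growth rating at most 1 for wild type yeast while the TORC1 bypass strain still grows fully, rated 3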
A number is an active result. Rows were chosen to be rich in hits. Some 1.1% of all compounds tested hit in one or more screens of this group.

CCc1sc(C(=O)Nc2nc(-c3ccccn3)cs2)cc1C was read as AGP1 TOR yeast inactive, MEP2 TOR yeast inactive, RPL19A-GFP yeast inactive, CIT2 TOR yeast inactive, VLA-4 inh inactive, LAP4-GFP MLPCN 191, LAP4-GFP pick2 212, MEP2 cherry2 155, RPL19A GFP CP2 inactive, CIT2-GFP pick2 inactive, AGP1 GFP CP2 inactive and Yeast autofluor inactive.
`Cn1c(C(=O)O)c(S(=O)(=O)c2ccc(Cl)cc2)c2ccccc21` gave AGP1 TOR yeast inactive, MEP2 TOR yeast inactive, RPL19A-GFP yeast inactive, CIT2 TOR yeast inactive, VLA-4 inh inactive and LAP4-GFP MLPCN inactive.
`C=CC[C@@H](CC(=O)N[C@@H](CO)Cc1ccccc1)C(=O)N[C@@H](COC(=O)[C@H](CC=C)CC(=O)OC(C)(C)C)Cc1c[nH]c2ccccc12` gave AGP1 TOR yeast inactive, MEP2 TOR yeast inactive, RPL19A-GFP yeast inactive, CIT2 TOR yeast inactive, VLA-4 inh inactive and LAP4-GFP MLPCN inactive.
For COc1ccc(C2=CC(=O)N(Nc3ccccc3)C2=O)cc1 the results were AGP1 TOR yeast inactive, MEP2 TOR yeast inactive, RPL19A-GFP yeast inactive, CIT2 TOR yeast inactive, VLA-4 inh inactive, LAP4-GFP MLPCN 232 and Yeast autofluor inactive.
Screening Cc1cc(C(=O)Nc2ccc3c(c2)OCO3)no1 returned AGP1 TOR yeast inactive, MEP2 TOR yeast inactive, RPL19A-GFP yeast inactive, CIT2 TOR yeast 157, VLA-4 inh inactive, LAP4-GFP MLPCN inactive, LAP4-GFP pick2 inactive, MEP2 cherry2 inactive, RPL19A GFP CP2 inactive, CIT2-GFP pick2 inactive and AGP1 GFP CP2 inactive.
For CCC1CCC2(CC1)NC(=O)N(CC(=O)Nc1ccc(OC)c(Cl)c1)C2=O (configuration not stated) the results were AGP1 TOR yeast inactive, MEP2 TOR yeast inactive, RPL19A-GFP yeast inactive, CIT2 TOR yeast inactive, VLA-4 inh inactive and LAP4-GFP MLPCN inactive.
`COc1ccc(CC2(CO)CCN(Cc3ccncc3)CC2)cc1` gave AGP1 TOR yeast inactive, MEP2 TOR yeast inactive, RPL19A-GFP yeast inactive, CIT2 TOR yeast inactive, VLA-4 inh inactive and LAP4-GFP MLPCN inactive.
